# Structures can show the parent of a compound that is named as a salt.
# Tests used:
# U-2932 [1] = assay: growth inhibition by drug alone (1 - RLU/untreated control) (fraction); higher = stronger inhibition; conditions: 177Lu-lilotomab satetraxetan 0 ug/ml
# Method in brief: (§1)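 Growth inhibition was calculated from RealTime-Glo RLU against untreated no-drug wells. Values equal 1 − RLU/mean of 48 untreated no-drug wells per plate, read daily from day 3 after 1 h at 37°C. RIVA and U-2932 cells, with or without 18 h pretreatment by a radiolabelled anti-CD37 antibody conjugate (~600 MBq/mg; 0.5 µg/ml RIVA, 1 µg/ml U-2932), were washed and plated at 3,000 cells/well on compound-printed plates at 10/100 nM (RIVA) or 10/1,000 nM (U-2932).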
# RIVA [2] = assay: as above; conditions: 177Lu-lilotomab satetraxetan 0 ug/ml
# Method in brief: as §1
# U-2932 [3] = assay: growth inhibition by drug plus 177Lu-lilotomab satetraxetan (1 - RLU/untreated control) (fraction); higher = stronger inhibition; conditions: 177Lu-lilotomab satetraxetan 1 ug/ml
# Method in brief: as §1
# RIVA [4] = assay: as above; conditions: 177Lu-lilotomab satetraxetan 0.5 ug/ml
# Method in brief: as §1
Compound,"growth inhibition by drug alone (U-2932 [1]; 10 nM, time (day): 3)","growth inhibition by drug alone (U-2932 [1]; 10 nM, time (day): 4)","growth inhibition by drug alone (U-2932 [1]; 10 nM, time (day): 5)","growth inhibition by drug alone (U-2932 [1]; 10 nM, time (day): 6)","growth inhibition by drug alone (U-2932 [1]; 1000 nM, time (day): 3)","growth inhibition by drug alone (U-2932 [1]; 1000 nM, time (day): 4)","growth inhibition by drug alone (U-2932 [1]; 1000 nM, time (day): 5)","growth inhibition by drug alone (U-2932 [1]; 1000 nM, time (day): 6)","growth inhibition by drug alone (RIVA [2]; 10 nM, time (day): 3)","growth inhibition by drug alone (RIVA [2]; 10 nM, time (day): 4)","growth inhibition by drug alone (RIVA [2]; 10 nM, time (day): 5)","growth inhibition by drug alone (RIVA [2]; 10 nM, time (day): 6)","growth inhibition by drug alone (RIVA [2]; 100 nM, time (day): 3)","growth inhibition by drug alone (RIVA [2]; 100 nM, time (day): 4)","growth inhibition by drug alone (RIVA [2]; 100 nM, time (day): 5)","growth inhibition by drug alone (RIVA [2]; 100 nM, time (day): 6)","growth inhibition by drug plus 177Lu-lilotomab satetraxetan (U-2932 [3]; 10 nM, time (day): 3)","growth inhibition by drug plus 177Lu-lilotomab satetraxetan (U-2932 [3]; 10 nM, time (day): 4)","growth inhibition by drug plus 177Lu-lilotomab satetraxetan (U-2932 [3]; 10 nM, time (day): 5)","growth inhibition by drug plus 177Lu-lilotomab satetraxetan (U-2932 [3]; 10 nM, time (day): 6)","growth inhibition by drug plus 177Lu-lilotomab satetraxetan (U-2932 [3]; 1000 nM, time (day): 3)","growth inhibition by drug plus 177Lu-lilotomab satetraxetan (U-2932 [3]; 1000 nM, time (day): 4)","growth inhibition by drug plus 177Lu-lilotomab satetraxetan (U-2932 [3]; 1000 nM, time (day): 5)","growth inhibition by drug plus 177Lu-lilotomab satetraxetan (U-2932 [3]; 1000 nM, time (day): 6)","growth inhibition by drug plus 177Lu-lilotomab satetraxetan (RIVA [4]; 10 nM, time (day): 3)","growth inhibition by drug plus 177Lu-lilotomab satetraxetan (RIVA [4]; 10 nM, time (day): 4)","growth inhibition by drug plus 177Lu-lilotomab satetraxetan (RIVA [4]; 10 nM, time (day): 5)","growth inhibition by drug plus 177Lu-lilotomab satetraxetan (RIVA [4]; 10 nM, time (day): 6)","growth inhibition by drug plus 177Lu-lilotomab satetraxetan (RIVA [4]; 100 nM, time (day): 3)","growth inhibition by drug plus 177Lu-lilotomab satetraxetan (RIVA [4]; 100 nM, time (day): 4)","growth inhibition by drug plus 177Lu-lilotomab satetraxetan (RIVA [4]; 100 nM, time (day): 5)","growth inhibition by drug plus 177Lu-lilotomab satetraxetan (RIVA [4]; 100 nM, time (day): 6)"
FC(F)c1nc2ccccc2n1-c1nc(N2CCOCC2)nc(N2CCOCC2)n1,0.143,0.0834,0.0466,0.0263,0.437,0.399,0.349,0.367,0.208,0.164,0.161,0.106,0.823,0.782,0.766,0.718,0.0955,0.119,0.149,0.22,0.282,0.348,0.331,0.393,0.45,0.529,0.568,0.572,0.763,0.779,0.782,0.761
C#CCN(C)CC1=Cc2ccccc2Oc2ccccc21,0.0712,0.0296,-0.0381,-0.0948,0.056,0.0596,0.000991,0.0366,-0.0236,-0.0211,-0.0438,-0.145,-0.121,-0.0828,-0.112,-0.138,0.0301,0.075,0.128,0.198,0.0289,0.0839,0.129,0.233,0.602,0.618,0.628,0.62,0.573,0.617,0.634,0.63
C#Cc1cccc(Nc2ncnc3cc(OCCOC)c(OCCOC)cc23)c1 [Erlotinib HCl],0.33,0.251,0.131,0.0458,0.731,0.715,0.655,0.621,0.349,0.233,0.131,-0.221,0.656,0.642,0.6,0.46,0.195,0.2,0.208,0.267,0.712,0.704,0.691,0.685,0.595,0.534,0.536,0.524,0.791,0.81,0.788,0.724
O=C(NC1CCNCC1)c1n[nH]cc1NC(=O)c1c(Cl)cccc1Cl,0.0998,0.0607,0.0482,0.00372,0.953,0.964,0.972,0.975,0.0833,0.0499,0.00549,-0.171,-0.131,-0.1,-0.185,-0.425,0.0507,0.0657,0.0758,0.0972,0.947,0.964,0.971,0.977,0.495,0.577,0.593,0.579,0.503,0.57,0.566,0.533

# Reference: the supplement of paper PMC6897291
